According to PubChem BioAssay (Tox21):
Values without a mark were called inactive. Records with an inconclusive call do not appear. Where a call stands in place of a potency, no number is given. Activity calls are given as the source filed them. Unless noted, calls follow the shape of the full dose curve.

What was measured:
[1] = Nuclear factor erythroid 2-related factor 2/antioxidant responsive element (Nrf2/ARE) small molecule agonists: qHTS cell viability counter screen in human keratinocytes (AID 1919968; active = well fitted curve in the direction sought with a large enough effect in the repeat runs; an effect the other way counts as inactive or inconclusive; also: nearly all actives have a fitted effect of over 55% in size; also: potency is read from the fitted curve at half-maximal effect)
Summary of the method: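 Stably transfected HaCaT (KeratinoSens), 1,500/well. Test agents in DMSO were applied for 23 h, 37 C/5% CO2. CellTiter-Fluor was incubated 1 h before the fluorescence read.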

[2] = Nuclear factor erythroid 2-related factor 2/antioxidant responsive element (Nrf2/ARE) small molecule agonists: luciferase reporter gene qHTS assay in human keratinocytes (AID 1919969); also: nearly all actives have a fitted effect of over 35% in size
[3] = molecular target: Gonadotropin-releasing hormone receptor (Homo sapiens) (UniProt P30968); experiment: Human gonadotropin-releasing hormone receptor (GnRHR) small molecule agonists, calcium flux assay in GnRHR-HEK293 cells (AID 1920063); also: nearly all actives have a fitted effect of over 35% in size; also: potency is read from the fitted curve at half-maximal effect
Gonadotropin-releasing hormone receptor (Homo sapiens), sequence (P30968 whole entry, looked up): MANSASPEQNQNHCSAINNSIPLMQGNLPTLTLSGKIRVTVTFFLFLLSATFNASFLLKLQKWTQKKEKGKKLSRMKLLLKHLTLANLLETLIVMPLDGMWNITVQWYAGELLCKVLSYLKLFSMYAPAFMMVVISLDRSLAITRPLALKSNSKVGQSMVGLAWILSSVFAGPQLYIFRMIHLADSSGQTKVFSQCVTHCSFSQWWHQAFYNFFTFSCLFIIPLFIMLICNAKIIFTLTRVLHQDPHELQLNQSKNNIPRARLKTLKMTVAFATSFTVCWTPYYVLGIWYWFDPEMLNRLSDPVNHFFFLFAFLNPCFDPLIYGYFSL
Summary of the method: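 Stable human GnRHR HEK293 line. 18 h plating, then calcium dye for 1 h at 37 C. Agonist-mode compound addition from DMSO stocks; fluorescence monitored 3 min.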

[4] = molecular target: KiSS-1 receptor (Homo sapiens) (UniProt Q969F8); experiment: Human kisspeptin (KISS1R) small molecule agonists, calcium flux assay in KISS1R-HEK293 cells (AID 1920064; active = well fitted curve in the direction sought with a large enough effect in the repeat runs; an effect the other way counts as inactive or inconclusive)
KiSS-1 receptor (Homo sapiens), sequence (Q969F8 whole entry, looked up): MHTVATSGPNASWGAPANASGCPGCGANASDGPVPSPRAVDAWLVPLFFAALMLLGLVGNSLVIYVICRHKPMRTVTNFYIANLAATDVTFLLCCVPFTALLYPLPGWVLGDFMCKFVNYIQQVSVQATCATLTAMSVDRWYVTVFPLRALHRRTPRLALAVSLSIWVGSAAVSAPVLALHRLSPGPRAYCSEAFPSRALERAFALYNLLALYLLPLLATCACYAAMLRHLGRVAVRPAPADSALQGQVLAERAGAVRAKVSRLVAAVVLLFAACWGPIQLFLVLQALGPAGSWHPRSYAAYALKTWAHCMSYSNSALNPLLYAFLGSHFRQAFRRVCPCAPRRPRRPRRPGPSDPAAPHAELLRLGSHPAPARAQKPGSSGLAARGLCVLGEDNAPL
Summary of the method: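 After overnight (18 h) culture at 37 C/5% CO2, human KISS1R-HEK293 cells received calcium dye for 1 h, then test compound; emission at 540 nm (excitation 480 nm) was tracked for 3 min.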

[5] = G protein-coupled receptor (GPCR) small molecule agonists, calcium flux assay: HEK293 wild type cell line counter screen (AID 1920065)
Summary of the method: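 Following 18 h incubation at 37 C/5% CO2, plates got calcium dye for 1 h; compounds, ATP or DMSO were then pinned in and fluorescence followed kinetically (480/540 nm).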

[6] = p53 small molecule agonists, cell-based qHTS assay with human liver microsomes (AID 1963577)
Summary of the method: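 Cells carrying a p53-responsive bla reporter were rested 5 h (37 C, 5% CO2) before compound transfer. Human liver microsomes plus NADPH, 0.5 mg/mL final apiece, supplied metabolism during the 16 h 37 C exposure.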

[7] = p53 small molecule agonists, cell-based qHTS assay with rat liver microsomes (AID 1963578)
Summary of the method: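 Fluorescence from a beta-lactamase reporter under a p53 response element was measured after cells had been incubated 16 h at 37 C with test compound and rat liver microsomes plus NADPH (0.5 mg/mL final each).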

[8] = p53 small molecule agonists, cell-based qHTS assay with human liver microsomes: qHTS cell viability counter screen (AID 1963579); also: nearly all actives have a fitted effect of over 45% in size; also: potency is read from the fitted curve at half-maximal effect
Summary of the method: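 Seed p53RE-bla cells at 4,000 per well; incubate 5 h at 37 C; add compound, human liver microsomes and NADPH; incubate 16 h at 37 C; add CellTiter-Glo; after 30 min at room temperature, read luminescence.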

[9] = p53 small molecule agonists, cell-based qHTS assay: qHTS cell viability counter screen (AID 1963581); also: nearly all actives have a fitted effect of over 45% in size; also: potency is read from the fitted curve at half-maximal effect
Summary of the method: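 qHTS counter screen: 16 h compound exposure at 37 C of p53RE-bla HCT-116 cells (4,000 per well, seeded 5 h prior), cell viability by ATP luminescence.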

[10] = p53 small molecule agonists, cell-based qHTS assay (AID 1963582; active = well fitted activation curve with a large enough effect in the signal ratio in the repeat runs, not every such curve was filed as active; the % refers to the signal ratio)
Summary of the method: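 Measured: fluorescence from cleaved LiveBLAzer substrate. System: p53RE-bla cells, 16 h compound treatment at 37 C, 2 h substrate step at room temperature.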

[11] = cAMP Responsive Elements (CRE) small molecule agonists, cell-based qHTS assay (AID 1963590)
Summary of the method: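 Test agents in DMSO were incubated 3 h at 37 C/5% CO2 with CRE-bla HEK 293T cells seeded 18 h earlier; LiveBLAzer B/G FRET substrate was added and read after 2 h at room temperature.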

[12] = cAMP Responsive Elements (CRE) small molecule antagonists, cell-based qHTS assay (AID 1963591; active = well fitted inhibition curve with a large enough effect in the signal ratio in the repeat runs, not every such curve was filed as active; the % refers to the signal ratio)
Summary of the method: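 Reporter line CRE-bla HEK 293T in dialyzed-FBS DMEM; cells preincubated 18 h, treated 3 h with compound plus NKH477 (0.25 uM final); LiveBLAzer FRET, 2 h RT.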

[13] = molecular target: Beta-2 adrenergic receptor (Homo sapiens) (UniProt P07550); experiment: Adrenergic beta2 receptor (ADRB2) small molecule antagonists, cell-based qHTS assay (AID 1963592); also: series mostly up to about 92 µM; nearly all actives have a fitted effect of over 50% in size
Beta-2 adrenergic receptor (Homo sapiens), sequence (P07550 whole entry, looked up): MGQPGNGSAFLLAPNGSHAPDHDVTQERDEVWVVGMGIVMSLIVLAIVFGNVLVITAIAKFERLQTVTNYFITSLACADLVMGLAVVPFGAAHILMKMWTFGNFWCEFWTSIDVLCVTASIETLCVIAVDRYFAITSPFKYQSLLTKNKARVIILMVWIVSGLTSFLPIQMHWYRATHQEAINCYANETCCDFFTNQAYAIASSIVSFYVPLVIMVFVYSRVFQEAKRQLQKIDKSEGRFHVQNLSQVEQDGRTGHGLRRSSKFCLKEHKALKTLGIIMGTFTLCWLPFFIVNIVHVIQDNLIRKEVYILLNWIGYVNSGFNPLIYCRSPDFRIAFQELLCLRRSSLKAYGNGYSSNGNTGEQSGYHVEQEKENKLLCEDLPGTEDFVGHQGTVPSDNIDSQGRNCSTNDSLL
Summary of the method: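 Assay format: CHO-ADRB2 cells, 18-20hr seeding at 37C/5% CO2, then compound plus 1nM isoproterenol agonist mix for 0.5hr RT. Homogeneous time-resolved fluorescence cAMP detection after 1hr, expressed as 665/615 nm ratio.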

[14] = molecular target: D(2) dopamine receptor (Homo sapiens) (UniProt P14416); experiment: Dopamine D2 receptor (DRD2) small molecule antagonists, cell-based qHTS assay (AID 1963595; active = well fitted inhibition curve with a large enough effect in the signal ratio in the repeat runs, with a control signal flat; the % refers to the signal ratio)
D(2) dopamine receptor (Homo sapiens), sequence (P14416 whole entry, looked up): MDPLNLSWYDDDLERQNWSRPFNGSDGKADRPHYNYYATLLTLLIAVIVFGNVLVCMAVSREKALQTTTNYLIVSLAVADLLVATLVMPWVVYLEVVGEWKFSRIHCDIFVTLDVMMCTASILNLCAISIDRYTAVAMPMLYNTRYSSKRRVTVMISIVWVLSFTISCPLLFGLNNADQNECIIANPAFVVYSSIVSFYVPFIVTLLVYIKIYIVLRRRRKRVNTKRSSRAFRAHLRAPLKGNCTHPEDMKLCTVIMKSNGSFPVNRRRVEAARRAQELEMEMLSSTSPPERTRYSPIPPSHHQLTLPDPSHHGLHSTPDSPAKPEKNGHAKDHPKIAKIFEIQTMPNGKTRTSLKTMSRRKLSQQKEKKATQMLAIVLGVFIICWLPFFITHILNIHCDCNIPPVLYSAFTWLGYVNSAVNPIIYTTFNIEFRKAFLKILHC
Summary of the method: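 Cells were plated and grown for 24 h at 37 °C. Ro20-1724 (0.1 mM final) went in first, then compound for 10 min. NKH477 (200 nM) with quinpirole (12 nM) followed for 30 min at RT, then HTRF detection reagents for 1 h.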

[15] = molecular target: 5-hydroxytryptamine receptor 2A (Homo sapiens) (UniProt P28223); experiment: 5-hydroxytryptamine receptor 2A (HTR2A) small molecule agonists, cell-based qHTS assay (AID 1963587); also: nearly all actives have a fitted effect of over 30% in size
5-hydroxytryptamine receptor 2A (Homo sapiens), sequence (P28223 whole entry, looked up): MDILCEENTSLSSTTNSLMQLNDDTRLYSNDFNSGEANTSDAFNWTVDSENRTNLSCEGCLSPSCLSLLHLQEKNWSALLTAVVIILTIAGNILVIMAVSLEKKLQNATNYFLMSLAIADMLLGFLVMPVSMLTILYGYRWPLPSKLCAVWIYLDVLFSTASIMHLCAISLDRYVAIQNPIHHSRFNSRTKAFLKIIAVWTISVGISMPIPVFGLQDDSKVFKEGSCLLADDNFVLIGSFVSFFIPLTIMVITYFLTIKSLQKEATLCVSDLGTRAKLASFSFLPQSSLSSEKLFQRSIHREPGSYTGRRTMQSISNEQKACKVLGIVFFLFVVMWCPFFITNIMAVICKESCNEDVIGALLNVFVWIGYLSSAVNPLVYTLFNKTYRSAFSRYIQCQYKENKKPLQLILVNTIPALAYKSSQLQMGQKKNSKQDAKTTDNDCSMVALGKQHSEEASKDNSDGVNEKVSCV
Summary of the method: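 Kinetic calcium-flux fluorescence (2 min, 1 sec intervals) after compound addition in agonist mode. HTR2A-CHO cells were cultured 18 h, then dye-loaded 1 h at 37 C.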

[16] = molecular target: Muscarinic acetylcholine receptor M1 (Homo sapiens) (UniProt P11229); experiment: Cholinergic receptor muscarinic 1 (CHRM1) small molecule agonists, cell-based qHTS assay (AID 1963589); also: nearly all actives have a fitted effect of over 35% in size
Muscarinic acetylcholine receptor M1 (Homo sapiens), sequence (P11229 whole entry, looked up): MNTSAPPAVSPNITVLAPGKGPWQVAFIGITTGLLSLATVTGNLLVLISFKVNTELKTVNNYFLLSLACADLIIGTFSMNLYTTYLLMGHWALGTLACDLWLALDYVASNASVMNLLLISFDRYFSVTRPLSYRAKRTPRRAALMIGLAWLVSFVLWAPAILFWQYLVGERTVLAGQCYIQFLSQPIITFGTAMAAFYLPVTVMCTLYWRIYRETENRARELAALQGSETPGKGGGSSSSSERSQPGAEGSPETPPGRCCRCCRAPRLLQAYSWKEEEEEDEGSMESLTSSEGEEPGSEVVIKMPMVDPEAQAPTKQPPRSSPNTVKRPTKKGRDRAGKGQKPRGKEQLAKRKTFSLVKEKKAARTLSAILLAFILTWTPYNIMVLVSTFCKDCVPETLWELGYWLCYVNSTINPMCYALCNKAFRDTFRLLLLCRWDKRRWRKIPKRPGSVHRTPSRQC
Summary of the method: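 Kinetic fluorescence (1 s intervals) of calcium-sensitive dye in human M1 CHO cells after compound addition; cells pre-incubated 18 h at 37 C/5% CO2 and dye-loaded 1 h.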

[17] = molecular target: Beta-2 adrenergic receptor (Homo sapiens) (UniProt P07550); experiment: Adrenergic beta2 receptor (ADRB2) small molecule agonists, cell-based qHTS assay (AID 1963593);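 also: CHO cells stably overexpressing human ADRB2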
Summary of the method: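 CHO cells stably over-expressing ADRB2 were plated overnight at 37C, then dosed with compounds plus a stimulation mix containing 100uM IBMX and 25uM Ro-20-1724 for 0.5hr at room temperature. cAMP was measured by HTRF competition, 1hr.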

[18] = molecular target: D(2) dopamine receptor (Homo sapiens) (UniProt P14416); experiment: Dopamine D2 receptor (DRD2) small molecule agonists, cell-based qHTS assay (AID 1963594); also: nearly all actives have a fitted effect of over 35% in size
Summary of the method: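 cAMP accumulation in DRD2-HEK293 cells measured by HTRF after 1 h detection; compounds added 10 min before NKH477 (200nM […]) forskolin-analogue stimulation, 30 min at room temperature, with Ro20-1724 present at 0.1 mM final.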

[19] = molecular target: 5-hydroxytryptamine receptor 2A (Homo sapiens) (UniProt P28223); experiment: 5-hydroxytryptamine receptor 2A (HTR2A) small molecule antagonists, cell-based qHTS assay (AID 1963586); also: nearly all actives have a fitted effect of over 45% in size; also: potency is read from the fitted curve at half-maximal effect
Summary of the method: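 CHO cells stably expressing human HTR2A were plated for 18 h at 37 C, then loaded with calcium dye for 1 h. Compounds were preincubated 5 min at room temperature before DOI (4 nM solution) was added. Kinetic fluorescence was read for 3 min.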

[20] = molecular target: Muscarinic acetylcholine receptor M1 (Homo sapiens) (UniProt P11229); experiment: Cholinergic receptor muscarinic 1 (CHRM1) small molecule antagonists, cell-based qHTS assay (AID 1963588); also: nearly all actives have a fitted effect of over 40% in size; also: potency is read from the fitted curve at half-maximal effect
Summary of the method: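 Compounds were tested at 15 concentrations in three independent runs. Dye-loaded CHRM1-CHO cells were exposed 5 min at room temperature before stimulation by acetylcholine added at 50nM. Intracellular calcium was read kinetically on FDSS for 3 min.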

Row | SMILES | Potency [1] | Potency [2] | Potency [3] | outcome [4] | outcome [5] | Potency [6] | Potency [7] | Potency [8] | Potency [9] | Potency [10] | Potency [11] | Potency [12] | Potency [13] | Potency [14] | Potency [15] | Potency [16] | Potency [17] | Potency [18] | Potency [19] | Potency [20]
1 | NC(=O)N1c2ccccc2CC(=O)c2ccccc21 | inactive | inactive | inactive | inactive | inactive | inactive | inactive | inactive | inactive | inactive | inactive | inactive | inactive | inactive | – | – | – | – | – | –
2 | CCCN(CCC)c1c([N+](=O)[O-])cc(C(F)(F)F)c(N)c1[N+](=O)[O-] | 24.3 µM (active) | inactive | inactive | inactive | inactive | inactive | inactive | inactive | 18.2 µM (active) | inactive | – | – | inactive | – | inactive | inactive | inactive | inactive | – | –
3 | O=Cc1ccccc1[N+](=O)[O-] | inactive | inactive | inactive | inactive | inactive | inactive | inactive | inactive | inactive | – | inactive | inactive | inactive | inactive | inactive | inactive | inactive | inactive | inactive | inactive
4 | C=C(C)CCCC | inactive | inactive | inactive | inactive | inactive | inactive | inactive | inactive | inactive | inactive | inactive | inactive | – | inactive | inactive | inactive | – | inactive | – | inactive
5 | CC/C=C\CCOC(C)=O | inactive | inactive | inactive | inactive | inactive | inactive | inactive | inactive | inactive | – | inactive | inactive | inactive | inactive | inactive | inactive | – | inactive | inactive | inactive
6 | CCCCCCCCCCOS(=O)(=O)O | inactive | inactive | inactive | inactive | inactive | inactive | inactive | inactive | inactive | inactive | inactive | inactive | inactive | – | inactive | inactive | – | inactive | – | inactive
7 | CCCCCCCCCCCl | inactive | inactive | inactive | inactive | inactive | inactive | inactive | inactive | inactive | – | inactive | – | inactive | inactive | inactive | inactive | – | inactive | – | inactive
8 | CCCCCCCCCCCC(=O)NCCCN(C)C | 27.3 µM (active) | inactive | 30.9 µM (active) | inactive | inactive | inactive | inactive | 45.8 µM (active) | 32.4 µM (active) | – | – | – | inactive | – | – | inactive | inactive | inactive | 1.68 µM (active) | 8.4 µM (active)
